Rows were chosen to be rich in hits. Some 14% of all compounds tested hit in one or more screens of this group.
HCMV antiviral = inhibitors of human cytomegalovirus; actives 4.5% (n = 410,000); HFF cells, HCMV-luciferase reporter, 72 h; stronger effect = lower value; activity change, negative = inhibition, % at 57.5 µM; in the data active means activity change below about -60%; inconclusive means no clear call, values can overlap the other calls; inactive means above about -39%
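Two-dose cell screen: HFF monolayers treated with compounds and infected with luciferase-expressing HCMV at 1 PFU/cell, 72 h at 37C, then lysed for luciferase measurement.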
Pf growth 96h = inhibits malaria parasite growth, 96 h | P. falciparum luciferase reporter growth, 96 h | Potency, µM (series often up to 28.7 µM), inactives show at the top dose activity change, negative = inhibition, most hits filed as inhibitors | actives 6.9% (n = 320,000); further: potency means the concentration at half of the fitted maximal effect
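Parasite growth measured via integrated firefly luciferase reporter in P. falciparum. Infected erythrocytes at 2% hematocrit, 0.05% parasitemia final were treated 96 hours at 37 C under 5% CO2, and luminescence was read.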
Pf growth 48h = P. falciparum growth inhibition at 48 hours (one generation). actives 5.9% (n = 310,000). Potency, µM (highest dose often 28.7 µM), inactives show at the top dose activity change, negative = inhibition, actives largely listed as inhibitors. P. falciparum luciferase growth in erythrocytes, 48 h; further: potency means the concentration at half of the fitted maximal effect
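Firefly luciferase activity from engineered P. falciparum reports growth; inhibitors lower the luminescent signal. Cultures contained 2% hematocrit erythrocytes at 0.1% final parasitemia.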
Sm TGR inh = blocks Schistosoma mansoni thioredoxin glutathione reductase. actives 3% (n = 360,000). Potency, µM (titrated, usually from 114 µM), for the others: at the top dose activity change, negative = inhibition, usual class: inhibitors. purified TGR, DTNB reduction, TNB absorbance 405 nm. AID 485364; further: potency means the concentration at half of the fitted maximal effect; nearly all actives have a fitted effect of over 60% in size
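TGR 20 nM + NADPH 100 uM (dispensed conc.), cpd preinc 15 min RT; start with NADPH (500 uM addition) then DTNB (15 mM addition). Kinetic TNB absorbance, 405 nm filter. Four-parameter Hill fit across titration.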
FBPA Giardia inh = inhibitors of Giardia lamblia fructose-1,6-bisphosphate aldolase | A8B2U2 | actives 0.71% (n = 290,000) | Potency, µM (highest dose often 59.6 µM), for the others: at the top dose activity, negative = inhibition, hits mostly inhibitors | AID 2451 | purified Giardia FBPA; further: potency means the concentration at half of the fitted maximal effect; nearly all actives have a fitted effect of over 55% in size
Target sequence (A8B2U2 whole entry, looked up): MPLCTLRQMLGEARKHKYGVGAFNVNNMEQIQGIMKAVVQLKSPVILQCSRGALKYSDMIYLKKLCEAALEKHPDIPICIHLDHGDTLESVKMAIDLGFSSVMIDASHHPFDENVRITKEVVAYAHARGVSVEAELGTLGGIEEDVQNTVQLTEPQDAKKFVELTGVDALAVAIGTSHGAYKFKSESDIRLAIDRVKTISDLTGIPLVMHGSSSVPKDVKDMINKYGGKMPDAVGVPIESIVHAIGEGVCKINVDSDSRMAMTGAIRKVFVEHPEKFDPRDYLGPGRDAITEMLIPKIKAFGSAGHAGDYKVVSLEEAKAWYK
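Giardia FBPA (40 nM reagent) was preincubated 10 min at RT with compound (up to 57.5 uM final), then substrate plus GAPDH/TPI/NAD/arsenate coupling system with diaphorase/resazurin was added; resorufin fluorescence (525/598 nm) was read after 20 min.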
The depositor's hits bear a star; i = inactive; ? = inconclusive; · = no result shown; [ ] = another dose, or the depositor's remark. Unless noted, the call rests on the fitted dose curve; in most records, active means well fitted curve in the direction sought with a large enough effect; inconclusive means small, poorly fitted or top-dose-only effect, or another doubt; inactive means no such curve, though single readings can be large; an effect the other way counts as inactive or inconclusive. On the % scale 0 is the no-effect control and ±100 the full control effect.

SMILES | HCMV antiviral | Pf growth 96h | Pf growth 48h | Sm TGR inh | FBPA Giardia inh
O=C1c2cccc3c(O)ccc(c23)C(=O)N1Cc1ccco1 | -25 | -19% | 2% | 6.3µM* | ?
CCC(=O)N1CCN(c2cc3c(cc2F)c(=O)c(C(=O)O)cn3CC)CC1 | 74 | · | · | · | ·
COc1ccc(NC(=O)c2cc3c(=O)n(Cc4cccnc4)ccc3nc2C)cc1Cl | -8 | · | · | 20% | ·
CCOc1cccc(C(=O)N(Cc2ccc(C)o2)C2CCS(=O)(=O)C2)c1 (stereo unspecified) | 24 | · | · | -1% | ·
CN(Cc1ccccc1)S(=O)(=O)c1ccc(Cl)c(C(=O)N2CCOCC2)c1 | -7 | · | · | · | ·
COC(=O)c1ccccc1NC(=O)CNC(=O)c1ccco1 | -72* | ? | 9% | -5% | 3%
CCOC(=O)Cn1nc(NC(=O)c2ccc(C(=O)OC)cc2)cc1C | 16 | 8% | 28% | -24% | -3%
CC1(C)CC(=O)C(CC(=O)Nc2ccc(S(N)(=O)=O)cc2)=C(O)C1 | 35 | ? | 2% | -35% | 5%
Cc1ccccc1-c1nc(SCC(=O)NCC2CCCO2)c2c(=O)n(C)c(=O)n(C)c2n1 (stereo unspecified) | -5 | · | · | -20% | ·
Cc1c(C(=O)NCc2ccccc2Cl)sc2nc3n(c(=O)c12)CCCCC3 | -6 | · | · | -6% | ·
CCCCC(=O)N/N=C/c1ccc(Sc2cccc3cccnc23)o1 | 73 | 4.1µM* | 0% | 51% | ?
CC12CCC(C/C1=N/OC(=O)c1cccc([N+](=O)[O-])c1)C2(C)C (stereo unspecified) | -65* | 22% | -15% | -17% | -2%
O=C(c1cc(S(=O)(=O)N2CCCCC2)ccc1F)N1CCCCC1 | 22 | ? | 2.3µM* | 8% | -3%
COC(=O)[C@@]1(Cc2ccc(OC)cc2)[C@H]2c3cc(C(=O)N4CCCC4)n(CCc4c[nH]c5ccc(O)cc45)c3C[C@H]2CN1C(=O)c1ccccc1 | · | 2.1µM* | 1µM* | -2% | -10%
COc1ccc(C2CC(=O)Oc3c(C(CCN4CCOCC4)c4cc(OC)c(OC)c(OC)c4)c(OC)cc(OC)c32)cc1 (stereo unspecified) | 9 | ? | 9.3µM* | -17% | -7%
Cc1ccc(COC(=O)c2cc([N+](=O)[O-])ccc2N2CCOCC2)cc1 | -63* | ? | ? | 20% | 6%
O=C(CCc1nc2ccccc2c(=O)[nH]1)NNC(=O)c1ccc(F)cc1 | 3 | -16% | 10% | 7% | ·
O=C(NCCC1=CCCCC1)c1coc(=O)c(Br)c1 | -103* | -16% | -2% | 4% | 4%
COCCN(C(=O)COC(=O)c1ccc(C=O)cc1)c1c(N)n(Cc2ccccc2)c(=O)[nH]c1=O | 31 | -1% | -6% | -26% | ·
CCOc1ccccc1NC(=O)c1ccc2c(c1)C(=O)N(CC1CCCO1)C2=O (stereo unspecified) | 24 | 15µM* | 42% | 4% | -5%
COc1ccc([C@@H]2CC(=O)c3c(O)cc(O[C@@H]4O[C@H](CO)[C@@H](O)[C@H](O)[C@H]4O[C@@H]4O[C@@H](C)[C@H](O)[C@@H](O)[C@H]4O)cc3O2)cc1 | · | · | · | · | -1%
COC(=O)c1sccc1NC(=S)N1CCN(c2cc(C)ccc2C)CC1 | -25 | -24% | 10µM* | 4% | 2%
CC(C)N(C(=O)CSc1nnc(NC(=O)Cc2cccs2)s1)C(C)C | -12 | 33% | 0% | -6% | 12%
O=C(Cc1ccccc1[N+](=O)[O-])OCC(=O)c1c[nH]c2ccccc12 | 8 | 19% | 37% | 5% | ·
Cc1ccc(S(=O)(=O)c2c(C)cc(C)nc2N2CCCCC2)cc1 | ? | ? | ? | · | -15%
SMILES | HCMV antiviral | Pf growth 96h | Pf growth 48h | Sm TGR inh | FBPA Giardia inh
O=C(Nc1ccc(Cl)cc1)N1CCC(c2nc(-c3cccs3)no2)CC1 | 14 | 37% | 21% | 11% | 4%
O=C(COC(=O)C1CCCO1)Nc1cccc(C(F)(F)F)c1 (stereo unspecified) | 8 | 7.4µM* | 2% | -31% | 1%
O=C(N/N=C\c1c(O)ccc2ccccc12)c1ccc(S(=O)(=O)N2CCCCC2)cc1 | -103* | 85% | 1.5µM* | -1% | 0%
COC(=O)c1ccccc1NC(=O)NCc1ccncc1 | -22 | 13µM* | -2% | · | 4%
O=C(Cn1cc(C(=O)c2ccco2)c2ccccc21)NC1CC1 | -24 | 1% | 11% | 5% | -1%
Cc1ccccc1-c1n[nH]nc1C1=CC(=O)C[C@H](c2ccc(F)cc2)C1 | -19 | · | · | · | ·
Cc1c(C(=O)N2CCN(C/C=C/c3ccccc3)CC2)oc2c(F)cccc12 | 4 | 15% | -12% | -24% | ·
CCn1c(=O)c(C(=O)NCCc2ccccc2)c(O)c2ccccc21 | 0 | 13% | ? | 12% | -23%
CC(=O)c1cn(CC(=O)Nc2cccc(C)c2C)c2ccccc12 | -70* | -12% | 39% | 5% | 3%
CC1CCCN(C(=O)c2ccc3c(=O)n4nc(Nc5ccccc5)sc4nc3c2)C1 (stereo unspecified) | -2 | · | · | · | ·
COc1ccc(C2=NN(C(=O)CCC(=O)O)C(c3ccccc3F)C2)cc1 (stereo unspecified) | 5 | 2.3µM* | -21% | ? | 0%
O=C(c1sc2ccccc2c1Cl)N(Cc1ccco1)C1CCS(=O)(=O)C1 (stereo unspecified) | -7 | 71% | -8% | 32µM* | 3%
Cc1[nH]c2ccccc2c1Cc1nnc(SCC(=O)NCc2ccco2)o1 | 13 | ? | -9% | 16µM* | -4%
Cc1csc2nc(COC(=O)c3cccc(NC(=O)COc4ccccc4Cl)c3)cc(=O)n12 | -61* | · | · | -2% | ·
Cc1ccc(S(=O)(=O)N(C)C)cc1-n1c(SCC(=O)Nc2ccccc2)nc2ccccc2c1=O | -72* | ? | ? | -5% | -1%
CC(C)C(c1nnnn1Cc1ccco1)N1CCC(C(N)=O)CC1 (stereo unspecified) | -38 | ? | ? | 45µM* | -5%
CC(=O)c1cccc(NC(=O)Cn2cnc(S(=O)(=O)N3CCc4ccccc43)c2)c1 | -36 | ? | -4% | 1% | -8%
OC(CNC1CCCC1)COc1ccc(-c2ccccc2)cc1 (stereo unspecified) | -8 | 5% | ? | 4% | 1%
COc1ccc(NC(c2ccccc2)c2ccncc2)cc1 (stereo unspecified) | -2 | -2% | -29%[0.00184 µM] | 40µM* | ?
Cc1ccc2oc(/N=C(\N)NC(=O)C3CC3)nc2c1 | -5 | i | 121% | -11% | 0%
COC(=O)Cn1c(-c2ccc(OC)cc2)c(-c2ccc(OC)cc2)nnc1=O | 16 | 1% | 14% | 79µM* | -5%
Cc1ccc(C)c(N2CCN(C(=O)Cn3c(C)c4cnn(-c5ccccc5)c(=O)c4c3C)CC2)c1 | ? | · | · | -11% | ·
Cc1nc(C)c(C(=O)Nc2ccc(Oc3ccccc3)cc2)o1 | -89* | · | 78% | 3% | -3%

Source: PubChem (National Center for Advancing Translational Sciences (NCATS))
